From PubChem BioAssay AID463173 (ICCB-Longwood Screening Facility, Harvard Medical School, 2010)
The whole screen tested about 52,000 compounds, of which about 4,300 (8.3%) were called active. The sample holds actives, similar compounds and a random draw of the others, so the mix is not that of the screen. Values without a mark were called inactive. Cut-off read from the data, not from the text of the source: active = survival mostly below about 52% (no sharp cut-off); inactive = mostly above about 56%.

tested on: DeltatarO mutant; assay: S. aureus survival, RN4220 and DeltatarO strains – OD600, teichoic acid synthesis inhibitors, primary screen (AID 463173); conditions: S. aureus RN4220 wild type/DeltatarO growth, OD600, 18 h, stronger effect = lower value, screened at 18.75 µg/mL (by protocol)

| SMILES | survival |
| --- | --- |
| O=C1CC(c2nnc(Cc3c(F)cccc3Cl)o2)CN1c1ccccc1 (centres undefined) | 129% |
| CC1CCc2onc(C(=O)N3CCN(c4ccccc4)CC3)c2C1 (centres undefined) | 117% |
| CCc1ccc2occ(CC(=O)Nc3ccc(OC)c(Cl)c3)c2c1 | 88% |
| Cc1cc(C)c(NS(=O)(=O)c2ccc3c(c2)NC(=O)CCS3)c(C)c1 | 76% |
| CCCSc1nc(-c2ccc(OC)cc2)cc(-c2ccccc2OC)c1C#N | 64% |
| COC(=O)c1c(NC(=O)c2cc3nc(-c4ccc(Br)cc4)cc(C(F)(F)F)n3n2)sc2c1CCCC2 | 70% |
| O=C(CCCn1c(=O)c2cccn2c2ccccc21)NCCc1ccc(Cl)cc1 | 32% (active) |
| COc1ccc(NC(=O)Cn2c(=O)c3cccn3c3ccccc32)cc1 | 49% |
| O=C(CSc1nc2c(c(=O)[nH]1)CN(Cc1ccc3c(c1)OCO3)CC2)Nc1cccc(Cl)c1 | 76% |
| Cc1ccc(-c2cn3cccc(C)c3n2)cc1NS(=O)(=O)c1ccccc1 | 41% (active) |
| CC1CCN(c2oc(-c3ccc(COc4ccccc4)o3)nc2C#N)CC1 | 51% |
| O=C(Nc1ccc(Cl)cc1C(F)(F)F)c1cc(S(=O)(=O)NCc2ccccc2)ccc1F | 130% |
| O=C1CN(C(=O)Cc2ccc(F)cc2)C(c2ccccc2)c2cc(Br)ccc2N1 (centres undefined) | 58% |
| O=C(O)c1ccc(-n2c(/C=C\c3ccc(O)cc3)nc3ccccc3c2=O)cc1 | 58% (active) |
| CCCCN(C)CCNC(=O)c1ccc2c(=O)n(CCc3ccccc3)c(=O)[nH]c2c1 | 77% |
| Cc1ccc(Cl)cc1N1CCN(C(=O)c2cc(S(=O)(=O)N3CCCC3)c[nH]2)CC1 | 88% |
| CCC(=O)N1CCc2cc(Br)cc(S(=O)(=O)NCc3ccccc3)c21 | 66% |
| Cc1ccc(NC(=O)CSc2nc(=O)n(CCN3CCOCC3)c3c2CCC3)c(C)c1 | 73% |
| CC(=O)Nc1nonc1-c1nnc(SCC(=O)Nc2cc(C)cc(C)c2)n1-c1ccccc1 | 50% |
| Cc1cccc(NC(=O)c2sc3nc(N4CCOCC4)c4c(c3c2N)CC(C)(C)OC4)c1 | 91% |

| SMILES | survival |
| --- | --- |
| CC(=O)c1cccc(NC(=O)c2ccc(-n3c(C)nnc3C)cc2)c1 | 70% |
| COc1cccc(-c2nc(CSCC(=O)NCCc3ccc(Cl)cc3)c(C)o2)c1 | -4% (active) |
| Cc1cc(C)c(/C=C/c2onc(C)c2S(=O)(=O)N2CCC(C(=O)NCc3ccco3)CC2)c(C)c1 | 90% |
| CC1(C)C(=O)N(CC(=O)Nc2ccc(Br)cc2F)c2ccccc21 | 89% |
| CCCCOC(=O)OC1CCS(=O)(=O)C1 (centres undefined) | 66% |
| Cc1cc(OCC(=O)NCCc2nc3ccccc3[nH]2)cc(C)c1Cl | 44% (active) |
| COc1ccc(OC)c(CC2C(=O)Nc3ccc(Br)cc32)c1 (centres undefined) | 72% |
| CC(=O)c1sc2c(c1C)c(=O)n(-c1ccc(Cl)cc1)c(=O)n2Cc1cc(=O)n2cc(Cl)ccc2n1 | 58% |
| COc1ccccc1CNC(=O)c1ccc2c(c1)N(Cc1c(F)cccc1Cl)C(=O)CS2 | 43% (active) |
| COc1nc(-c2ccccc2)ccc1-c1noc(-c2ccccc2Br)n1 | -1% (active) |
| CCOc1ccc(-c2nnc(SCC(=O)NC3CCCC3)nc2-c2ccc(OCC)c(OC)c2)cc1OC | 71% |
| Cc1ccc(-c2nc(S(=O)(=O)c3ccc(C)cc3)c(N3CCCCC3)o2)cc1 | 0% (active) |
| Cc1ccc(C(=O)Nc2ccc(Br)cc2)cc1S(=O)(=O)NCc1ccccc1 | 83% |
| Cc1ccc2[nH]c3nc(NN)nnc3c2c1 | 77% |
| CCc1ccc(S(=O)(=O)Nc2cc(-c3cn4ccccc4n3)ccc2C)cc1 | 74% |
| Cc1cccn2c(=O)c(C(=O)NCCc3ccc(Cl)cc3)cnc12 | 83% |
| NC(=O)CSc1nnnn1C1CCCCC1 | 71% |
| Cc1ccc(CCNC(=O)Cn2nc(-c3ccc(C)cc3)ccc2=O)cc1 | 0% (active) |
| O=C(O)CCOc1ccc2c(c1)OCCO2 | 82% |
| Cc1ccc(S(N)(=O)=O)cc1NC(=O)c1c(-c2c(Cl)cccc2Cl)noc1C | 55% (active) |

| SMILES | survival |
| --- | --- |
| Cc1ccc2cc(CN(CCN(C)C)C(=O)NC3CCCCC3)c(=O)[nH]c2c1 | 101% |
| Cc1ccc(Nc2c(-c3ccc(C)cc3)nc3ccc(C)cn23)cc1 | 117% |
| CCOc1ccc(C(=O)C(CC(CN2CCOCC2)C(=O)c2ccc(OCC)cc2)CN2CCOCC2)cc1 (centres undefined) | 104% |
| CC(C)NS(=O)(=O)c1ccc(OCC(=O)N2CCN(c3cccc(Cl)c3)CC2)cc1 | 95% |
| Cc1ccc(OCC(=O)Nc2nnc(SCc3cc(=O)n4cc(C)ccc4n3)s2)cc1 | 6% (active) |
| Cc1ccc2cccc(NC(=O)C(C)Oc3ccc(C)c(C)c3)c2n1 (centres undefined) | 56% |
| Cc1ccc(Nc2c3c(nc4nc(-c5cccs5)nn24)CCCC3)cc1F | 20% (active) |
| CCc1c(C)c2ccc(O)c(CN3CCN(c4ccccc4)CC3)c2oc1=O | 56% (active) |
| CCCn1c2ccccc2c2cnn(CC(=O)NCCc3ccc(OCC)c(OCC)c3)c(=O)c21 | 92% |
| COc1cccc(Cn2c(NCc3ccc(C)cc3)nc3c2c(=O)n(C)c(=O)n3C)c1 | 79% |
| CCc1ccc(NC(=O)CSc2nc(-c3ccccc3)c(C#N)c(=O)[nH]2)cc1 | 78% |
| COC(=O)CN1C(=O)CSc2ccc(S(=O)(=O)Nc3cccc(C)c3)cc21 | 101% |
| CCOc1ccccc1NC(=O)C1CCN(S(=O)(=O)c2ccc3c(c2)CCCN3C(C)=O)CC1 | 75% |
| N#Cc1cc2nc3c(nc2cc1C#N)-c1cccc2cccc-3c12 | 85% |
| CCCCN(CC)CCNC(=O)Cn1cnc2sc(C)c(S(=O)(=O)N3CCC(C)CC3)c2c1=O | 69% |
| CCN1CCc2c(sc(NC(=O)CSc3ccccc3)c2-c2nc3ccccc3s2)C1 | -5% (active) |
| O=C(Nc1ccc(F)cc1F)c1ccc(-n2cnnc2)cc1 | 73% |
| COc1ccc(-c2cc(C(F)(F)F)nc(S(C)(=O)=O)n2)cc1 | 83% |
| CCOc1ccc(NC(=O)CC2C(=O)N(c3ccccc3)C(=O)N2CCc2ccc(OC)cc2)cc1 (centres undefined) | 59% |
